# Measurements published in ChEMBL document CHEMBL3988442, “University of Dundee, Small-Polar-MMV Screening Library” (2021).
# What was measured:
# [1] = target: T1, Aspartate--tRNA(Asp/Asn) ligase (Mycobacterium tuberculosis (strain ATCC 25618 / H37Rv)) (UniProt P9WFW3); assay: Assay for Asp RNA synthetase-1 from Mycobacterium tuberculosis; assay type: functional; set-up: scale not given: direction of the effect not stated beside the values; conditions: 30 µM; further: in the data most compounds retested in dose-response had high values
# T1 sequence (whole entry): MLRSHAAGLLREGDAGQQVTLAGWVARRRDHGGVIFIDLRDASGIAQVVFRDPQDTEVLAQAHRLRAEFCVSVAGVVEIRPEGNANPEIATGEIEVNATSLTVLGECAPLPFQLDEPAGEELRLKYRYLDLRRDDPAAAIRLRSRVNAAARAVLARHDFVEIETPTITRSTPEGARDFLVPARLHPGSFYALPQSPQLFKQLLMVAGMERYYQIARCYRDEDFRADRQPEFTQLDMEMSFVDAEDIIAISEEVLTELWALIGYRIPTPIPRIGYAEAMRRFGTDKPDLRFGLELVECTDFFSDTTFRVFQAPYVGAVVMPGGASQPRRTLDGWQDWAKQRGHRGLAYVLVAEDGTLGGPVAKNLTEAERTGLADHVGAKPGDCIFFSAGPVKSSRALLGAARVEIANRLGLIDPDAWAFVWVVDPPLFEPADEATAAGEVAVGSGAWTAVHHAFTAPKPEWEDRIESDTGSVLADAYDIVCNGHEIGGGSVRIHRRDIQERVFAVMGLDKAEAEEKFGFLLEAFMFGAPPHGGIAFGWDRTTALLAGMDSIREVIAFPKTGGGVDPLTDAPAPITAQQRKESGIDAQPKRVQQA
# [2] = target: Shiga toxin 2 (Escherichia coli O157:H7) (UniProt P09385+P09386); assay: E. coli 0.157:H7 Shiga Toxin SOP - stx2 screening assay; assay type: functional; set-up: scale not given: direction of the effect not stated beside the values; conditions: 30 µM
Compound,Percent Effect [1] [%],Percent Effect [2] [%]
Cc1cc2c(=O)n3c(nc2s1)CCN(Cc1cnc(C(C)C)nc1)CC3,6.6,14.8
CC(C)c1nc(C2CCCN(C(=O)c3ccc4nccn4c3)C2)no1 (stereo not drawn),4.61,29.2
COc1c(C2CCCN2C(=O)c2cccc(C(N)=O)c2)c(C)nn1C (stereo not drawn),0.375,18
Cc1nn(C)c(C)c1NC(=O)CCn1ncc2c(C)cccc21,10.1,-31.5
CN(CCN1CCCCCC1)C(=O)c1cc(CN2CCC(O)CC2)on1,5.29,-37.1
CN(C)C(=O)N1C[C@H]2CCC[C@@]2(COc2ccccn2)C1,3.31,10.3
O=C(C1=CCCC1)N1CCO[C@H]2[C@@H](OCC3CC3)CC[C@@H]21,2.53,-28.7
Cc1nc(C)n(CC2CCCN(CCc3ccccn3)C2)n1 (stereo not drawn),-0.8,-46.3
CO[C@H]1CN(Cc2cccc(C#N)c2)[C@@H]2COC[C@H]12,4.8,-22.2
Cc1ncc2c(n1)CN(Cc1nc3ccccc3o1)CC2,-5.8,-2.56
CCn1c(CN(C)C)nnc1C1CCN(Cc2ccccc2)CC1,-0.862,-23.5
O=C(N1CCCO1)[C@@]12CCO[C@@H]1CCN(C1CCCCC1)C2,-5.76,-31.5
Cc1cc(CNCc2c(C)nn(C)c2N2CCOCC2)no1,-2.57,16.5
c1ccc(OC[C@]23COC[C@H]2CN(c2ncccn2)C3)nc1,1.95,-23.2
Cc1cc(NC(=O)NCc2ccccc2OC(F)F)n(C)n1,-5.2,-10.5
O=C(N[C@@H]1CN(Cc2ccc3c(c2)OCO3)[C@@H]2CCCO[C@@H]21)C1CC1,5.97,9.3
CC(=O)N1CCNCC1c1cccc(C(=O)N(C)C)c1 (stereo not drawn),-4.15,8.72
CCc1nc(CN(C)C2CCN(CCS(C)(=O)=O)C2)no1 (stereo not drawn),3.04,-32.8
O=C(c1cccc2c1OCO2)N1CCCC(n2cccn2)C1 (stereo not drawn),-0.706,17.8
CC(C)(C)c1nc(CN(Cc2cccs2)C2CCS(=O)(=O)C2)no1 (stereo not drawn),1.32,24.2
Cc1cc(CN2CCCC2c2c(C)nn(C)c2Cl)no1 (stereo not drawn),-1.57,8.59
COc1ncnc2c1CCN(c1cc(C(F)(F)F)ncn1)CC2,3.67,-1.32
CC1c2ncc(CNC(=O)C3CC3)n2CCN1Cc1cnn(C)c1 (stereo not drawn),7.02,-27.6
COc1cc(CNCc2ccc(C(C)O)cc2)cc2c1OCO2 (stereo not drawn),-6.24,-48
Cn1cc(C(=O)NC2CCN(C(=O)NCCSC(F)(F)F)CC2)cn1,0.597,-30.6

Compound,Percent Effect [1] [%],Percent Effect [2] [%]
COc1cccc(-c2noc(C3CCN(Cc4cn(C)nc4C)C3)n2)c1 (stereo not drawn),-1.93,-38.8
COC(=O)c1sccc1S(=O)(=O)N1CCC(Oc2ncccc2Cl)CC1,-5.87,4.83
Cc1cc(C)n(CC2CCCCN2CCCS(N)(=O)=O)n1 (stereo not drawn),-7.33,-48
c1ccc(-c2nccc(CNCC3CCCN3c3cccnn3)n2)cc1 (stereo not drawn),0.1,11.8
COCCn1ccnc1C1CCCN(C(=O)CSCC2CC2)C1 (stereo not drawn),-2.09,12.8
O=C(Nc1ccc(F)cc1F)Nc1c[nH]c(=O)[nH]c1=O,1.82,-4.74
Cc1cc(O)nc(C2CCCN(Cc3ccncc3)C2)n1 (stereo not drawn),1.35,11.8
CNC(=O)c1cnc(/C=C/c2cc(OC)cc(OC)c2)s1,5.76,-89.3
O=C(NCc1cc(=O)n2c(n1)CN(CC1CCOC1)CCC2)C1CC1 (stereo not drawn),-1,-24.3
CC1CCN(c2ncc3c(n2)CN(c2ccccc2)C3=O)CC1,3.06,-36.5
CN(C)C(=O)C1CCCN1CCCNC(=O)c1ccccc1F (stereo not drawn),7.07,-18.5
Cn1nc(CNC(=O)c2nc3ccccc3s2)c2c1CCOC2,-0.335,1.68
CN1CCC(Cc2cc(Nc3ncccn3)ncn2)CC1,7.7,7.59
CC(C)NC(=O)c1nnn(-c2cccc(C(F)(F)F)c2)c1N,0.111,-1.08
CC(C)c1nc(CN2CCCN(Cc3nnc(C4CC4)o3)CC2)no1,-3.22,-24.4
O=C(Nc1ccc(N2CCCC2)nc1)N1CCc2sccc2C1,0.155,-146
Cc1occc1C(=O)N1CCC2(CC1)C(c1cnn(C)c1)CC(=O)N2C (stereo not drawn),2.49,-8.78
Cn1ccc(CN2CCCC2c2ccc3c(c2)OCCCO3)cc1=O (stereo not drawn),-1.54,-60
CS(=O)(=O)N[C@@H]1CN(C(=O)c2ccccn2)[C@@H]2CCCO[C@@H]21,-4.14,3.94
Cn1cccc1CN1CCC2(CCCN(C(=O)c3cnccn3)C2)C1 (stereo not drawn),11.1,-9.19
CC(c1ccccc1)n1c(SCC(=O)O)nnc1-c1ccccc1Cl (stereo not drawn),1,2.71
Cc1cc(C)n(CC2CN(Cc3cscn3)CCO2)n1 (stereo not drawn),-1.81,-3.38
CN(Cc1ccc(Cl)c(Cl)c1)C(=O)CNC(N)=O,0.719,10.2
Cc1ccoc1-c1nnc(CN2CCCC(Cn3cncn3)C2)o1 (stereo not drawn),1.01,-16.9
CCn1cc(N2Cc3nc(N4CCN(C)CC4)ncc3C2=O)cn1,-1.54,-50.9

Compound,Percent Effect [1] [%],Percent Effect [2] [%]
Cc1ccc(C(C)N(C)Cc2nc3c(cnn3C)c(=O)[nH]2)cc1 (stereo not drawn),1.46,12.8
Cc1nc(C)n(C2CCCN(C(=O)c3csnn3)C2)n1 (stereo not drawn),9.97,18.7
CN1CCCC(c2cccc(Cc3ccccc3Cl)n2)C1 (stereo not drawn),-5.43,6.38
Cc1cnn(CC2CCCCN2CCn2cncn2)c1 (stereo not drawn),-2.34,-38
Cc1cc(C)n(CC2CN(CC(=O)Nc3nncs3)CCO2)n1 (stereo not drawn),1.4,9.91
O=C(CCc1cccs1)N1CCC(Nc2cccnn2)CC1,-2.47,-26.6
N#Cc1ccnc(N2CCN(CC(O)c3cccc(F)c3)CC2)c1 (stereo not drawn),1.79,5.66
O=C(NCc1ccccn1)c1nnn(-c2ccc(Br)cc2)n1,-5.38,-13.6
COCCc1noc(CN2CCCC2Cn2cc(C)cn2)n1 (stereo not drawn),-2.48,-2.29
CCN(CC1CCOC1)C(=O)Nc1ccc(N2CCCC2)nc1 (stereo not drawn),0.3,1.73
CC(C)N(Cc1nc2c(cnn2C)c(=O)[nH]1)c1ccccc1,-2.77,3.48
COc1ccc(C2CCCN2C(=O)NCCNc2ncccn2)cc1 (stereo not drawn),10.2,-17.2
O=C(CCNC(=O)c1ccoc1)NCc1ccccc1F,1.27,11.5
CN(Cc1ccco1)[C@@H]1CN(C(=O)c2ccnnc2)C[C@@H]2CCCO[C@@H]21,-5.22,-5.91
Cc1n[nH]cc1CNc1ccc2c(c1)N(C(=O)OC(C)(C)C)CCC2,6.33,-17.7
Cc1csc(CCCNC(=O)[C@H]2CNC[C@@H](C(=O)N3CCCC3)C2)n1,-3.08,-2.63
O=C(c1ccccn1)N1Cc2nccn2CC(CN2CCOCC2)C1 (stereo not drawn),11.5,-21.6
CNC(=O)[C@@]12CCO[C@@H]1CCN(Cc1scnc1C)C2,-0.714,-2.91
CC(OCC(F)(F)F)C(=O)Nc1ccc(-n2cncn2)nc1 (stereo not drawn),-0.432,13.4
Cc1cc(C)n(CC(=O)N2CCC(NS(C)(=O)=O)CC2)n1,-2.75,32.8
CN(C)C1CCN(C(=O)NCc2ccc(Cn3cncn3)cc2)CC1,-3.07,-19.9
Cc1ccc(NC(=O)C2CSCN2C(=O)c2cnn(C)c2)c(C)c1 (stereo not drawn),0.456,-0.207
COCC(=O)N1CCCC1c1cc(Nc2nnc(C)s2)nc(C)n1 (stereo not drawn),-3.43,-14.2
Cc1cc(C[C@@H]2COC[C@@H]2NC(=O)Cn2c(=O)oc3ccccc32)on1,-0.0288,-25.4
CC(Nc1cccc(CN2CCOC2=O)c1)C(=O)NC(N)=O (stereo not drawn),-3.68,-7.19

Compound,Percent Effect [1] [%],Percent Effect [2] [%]
CCOC[C@H]1CC[C@H]2[C@H](CCN2C(=O)c2ccncc2F)O1,5.35,-0.318
CC(=O)NCC1CCN(CC2CCOc3ccccc3C2)CC1 (stereo not drawn),1.5,1.04
CC(C)(C)C(=O)NCCc1ccn(-c2ccccc2)n1,-7.82,-32.2
CCn1c(CN(C)C)nnc1C1CCN(Cc2cccc(OC)c2)CC1,0.565,-66.9
CCc1ccc(C(=O)N2CCCC(n3cncn3)C2)o1 (stereo not drawn),1.95,-18.7
Cc1ncccc1CNCC1CCN(CC(O)c2ccccc2)CC1 (stereo not drawn),0.218,-34.9
NC(=O)C1CCN(CCc2ccc(NC(=O)C3CCC3)cc2)CC1,3.99,-2.25
CCN(Cc1ccc2c(c1)OCCO2)S(=O)(=O)N(C)C(C)C,-0.607,9.34
Cc1ccc2cc(C(=O)NCCn3nc4ccccn4c3=O)[nH]c2c1,-5.08,-70.8
Cc1nn(C)c(N2CCOCC2)c1CNC1CCN(C(C)(C)C)CC1,-0.171,1.07
O=C(c1ccn(-c2cccc(Cl)c2)n1)N1CCN(C2CC2)CC1,-1.64,20.3
O=C(NC[C@H]1OC[C@@H]2CCN(C(=O)c3ccco3)C[C@@H]21)C1CC1,3.37,-7.69
CCC1=N[C@@]2(CC[C@@H]3CN(S(=O)(=O)N(C)C)C[C@@H]32)C(=O)N1CC(C)C,2,9.58
CCOc1ccc(CC(CNC(=O)c2ccoc2)C(N)=O)cc1 (stereo not drawn),-3.95,-12.5
CC(=O)N1CCC2(CCCN(Cc3ccc(Cl)c(C(F)(F)F)c3)C2)C1 (stereo not drawn),6.54,4.87
c1cnnc(N2CCCC2CNCc2nc(C3CC3)no2)c1 (stereo not drawn),-4.43,5.95
CCCc1nc(C)c(C(=O)NCCN2CCN(CC)CC2)s1,-0.278,-15.4
Cc1oncc1C(=O)NCc1cc(=O)n2c(n1)CN(C)CCC2,16,-2
CC(NC(=O)N1CCC(OCc2ccccc2)CC1)c1nncn1C (stereo not drawn),-3.22,3.46
COc1ccccc1C(=O)NC(C)CC(=O)O (stereo not drawn),-5.28,-19.9
COc1ccc(CN2C[C@H]3CC[C@](O)(c4ccc(C)cn4)[C@H]3C2)c(F)c1,2.93,14.7
CSc1ncccc1C(=O)N1C[C@H]2CC[C@@H]1CN(c1cnccn1)C2,7.16,-42.6
CN1CCN(Cc2nc3ccccc3[nH]2)[C@H]2CS(=O)(=O)C[C@H]21,8.03,-6.1
COc1ccccc1C(=O)N1CC(Cc2nccc3ccn(C)c23)C1,-0.878,-11.7
